Measurements as given in PubChem BioAssay AID1159580 (chemical genetic matrix, 2015).
The campaign covered roughly 5,500 compounds. About 2,000 (36%) were called active. Roughly 18% stayed inconclusive and do not appear here. No stated cut-off is given here; in the data, active means normalized growth mostly below about 0.91 (no sharp cut-off); inconclusive means no clear call, values can overlap the other calls; inactive means mostly above about 0.92. The list shows a part of the results.

Experiment: chemical genetic growth profiling, strain panel (AID 1159580);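 further: tested at 20 µM; growth read once vehicle control cultures reached saturation at 30 °C; 1 = growth at the plate median or of vehicle wells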
Conditions: growth OD
[1] = S. cerevisiae deletion strains, locus YAL013W, strain DEP1, stronger effect = lower value
[2] = S. cerevisiae deletion strains, locus YBR229C, strain ROT2, stronger effect = lower value
[3] = S. cerevisiae deletion strains, locus YDL101C, strain DUN1, stronger effect = lower value
[4] = S. cerevisiae deletion strains, locus YDL134C, strain PPH21, stronger effect = lower value
[5] = S. cerevisiae deletion strains, locus YDR150W, strain NUM1, stronger effect = lower value
[6] = S. cerevisiae deletion strains, locus YEL061C, strain CIN8, stronger effect = lower value
[7] = S. cerevisiae deletion strains, locus YGR078C, strain PAC10, stronger effect = lower value
[8] = S. cerevisiae deletion strains, locus YGR229C, strain SMI1, stronger effect = lower value
[9] = S. cerevisiae deletion strains, locus YHR030C, strain SLT2, stronger effect = lower value
[10] = S. cerevisiae deletion strains, locus YHR087W, strain rtc3, stronger effect = lower value
[11] = S. cerevisiae deletion strains, locus YJR043C, strain POL32, stronger effect = lower value
[12] = S. cerevisiae deletion strains, locus YJR075W, strain HOC1, stronger effect = lower value
[13] = S. cerevisiae deletion strains, locus YKL190W, strain CNB1, stronger effect = lower value
[14] = S. cerevisiae deletion strains, locus YLR039C, strain RIC1, stronger effect = lower value
[15] = S. cerevisiae deletion strains, locus YLR058C, strain SHM2 (second series), stronger effect = lower value
[16] = S. cerevisiae deletion strains, locus YLR085C, strain ARP6, stronger effect = lower value
[17] = S. cerevisiae deletion strains, locus YLR262C, strain YPT6, stronger effect = lower value
[18] = S. cerevisiae deletion strains, locus YML094W, strain GIM5, stronger effect = lower value
[19] = S. cerevisiae deletion strains, locus YMR219W, strain ESC1, stronger effect = lower value
[20] = S. cerevisiae deletion strains, locus YMR263W, strain SAP30, stronger effect = lower value
[21] = S. cerevisiae deletion strains, locus YNL153C, strain GIM3, stronger effect = lower value
[22] = S. cerevisiae deletion strains, locus YNL298W, strain CLA4 (second series), stronger effect = lower value
[23] = S. cerevisiae deletion strains, locus YNL322C, strain KRE1, stronger effect = lower value
[24] = S. cerevisiae deletion strains, locus YNR030W, strain Alg12, stronger effect = lower value
[25] = S. cerevisiae deletion strains, locus YOL006C, strain TOP1, stronger effect = lower value
[26] = S. cerevisiae deletion strains, locus YPL055C, strain LGE1, stronger effect = lower value
[27] = S. cerevisiae deletion strains, locus YPL241C, strain CIN2, stronger effect = lower value
[28] = S. cerevisiae deletion strains, locus YPR135W, strain CTF4, stronger effect = lower value
[29] = S. cerevisiae strains, strain wild type, stronger effect = lower value
[30] = S. cerevisiae deletion strains, locus YJL187C, strain SWE1, stronger effect = lower value

Measured: normalized growth

O=[N+]([O-])c1ccccc1SCc1n[nH]c(=S)n1-c1cccc(C(F)(F)F)c1
inactive: [1] 0.973 | [2] 0.991 | S. cerevisiae deletion strains, locus YCL061C, strain MRC1, stronger effect = lower value 0.989 | [3] 1 | [4] 1.01 | [5] 1.01 | [6] 0.969 | [7] 0.967 | [8] 0.994 | [9] 1.04 | [10] 1.01 | [11] 0.999 | [12] 1.02 | [13] 0.974 | [14] 0.988 | [15] 0.996 | [16] 0.87 | [17] 1.01 | [18] 0.967 | [19] 0.992 | [20] 1 | [21] 1.03 | [22] 0.932 | [23] 0.97 | [24] 0.94 | [25] 0.886 | [26] 0.99 | [27] 0.985 | [28] 1.13 | [29] 0.975

FC(F)(F)c1cccc(CSc2n[nH]c(=S)s2)c1
inactive: [5] 0.903 | [9] 0.728 | [17] 0.838 | [18] 0.914
active: [1] 0.774 | [2] 0.479 | [3] 0.522 | [4] 0.883 | [6] 0.861 | [7] 0.427 | [10] 0.592 | [30] 0.51 | [11] 0.791 | [12] 0.31 | [13] 0.887 | [14] 0.706 | [15] 0.797 | [16] 0.593 | [19] 0.606 | [20] 0.763 | [21] 0.533 | [22] 0.787 | [23] 0.873 | [24] 0.824 | [25] 0.409 | [27] 0.833 | [28] 0.638

O=[N+]([O-])c1cnc(Sc2nnc(SCc3cccc(C(F)(F)F)c3)s2)s1
active: S. cerevisiae deletion strains, locus YAR019C, strain CDC15, stronger effect = lower value 0.098 | S. cerevisiae deletion strains, locus YBL105C, strain PKC1, stronger effect = lower value 0.0818 | S. cerevisiae deletion strains, locus YBR135W, strain CKS1, stronger effect = lower value 0.0984 | S. cerevisiae deletion strains, locus YBR136W, strain MEC1, stronger effect = lower value 0.0945 | S. cerevisiae deletion strains, locus YBR160W, strain CDC28, stronger effect = lower value 0.0963 | S. cerevisiae deletion strains, locus YDL017W, strain CDC7, stronger effect = lower value 0.0822 | S. cerevisiae deletion strains, locus YDL028C, strain MPS1, stronger effect = lower value 0.111 | [3] 0.107 | S. cerevisiae deletion strains, locus YDL108W, strain KIN28, stronger effect = lower value 0.0971 | S. cerevisiae deletion strains, locus YDL132W, strain cdc53, stronger effect = lower value 0.0889 | S. cerevisiae deletion strains, locus YDL214C, strain PRR2, stronger effect = lower value 0.106 | S. cerevisiae deletion strains, locus YDR052C, strain DBF4, stronger effect = lower value 0.0805 | S. cerevisiae deletion strains, locus YDR054C, strain cdc34, stronger effect = lower value 0.0921 | S. cerevisiae deletion strains, locus YDR226W, strain ADK1, stronger effect = lower value 0.0971 | S. cerevisiae deletion strains, locus YDR477W, strain SNF1, stronger effect = lower value 0.101 | S. cerevisiae deletion strains, locus YER123W, strain YCK3, stronger effect = lower value 0.111 | S. cerevisiae deletion strains, locus YER133W, strain GLC7, stronger effect = lower value 0.107 | S. cerevisiae deletion strains, locus YFL009W, strain cdc4, stronger effect = lower value 0.102 | S. cerevisiae deletion strains, locus YFL029C, strain CAK1, stronger effect = lower value 0.098 | S. cerevisiae deletion strains, locus YFR003C, strain YPI1, stronger effect = lower value 0.0893 | S. cerevisiae deletion strains, locus YFR019W, strain FAB1, stronger effect = lower value 0.106 | S. cerevisiae deletion strains, locus YFR028C, strain CDC14, stronger effect = lower value 0.0995 | S. cerevisiae deletion strains, locus YGR040W, strain KSS1, stronger effect = lower value 0.0976 | S. cerevisiae deletion strains, locus YGR052W, strain FMP48, stronger effect = lower value 0.101 | S. cerevisiae deletion strains, locus YGR092W, strain DBF2, stronger effect = lower value 0.0989 | [9] 0.131 | S. cerevisiae deletion strains, locus YHR079C, strain IRE1, stronger effect = lower value 0.0953 | S. cerevisiae deletion strains, locus YHR082C, strain KSP1, stronger effect = lower value 0.13 | S. cerevisiae deletion strains, locus YHR205W, strain SCH9, stronger effect = lower value -0.0106 | S. cerevisiae deletion strains, locus YIL147C, strain SLN1, stronger effect = lower value 0.102 | S. cerevisiae deletion strains, locus YJL095W, strain BCK1, stronger effect = lower value 0.118 | S. cerevisiae deletion strains, locus YJL128C, strain PBS2, stronger effect = lower value 0.0978 | S. cerevisiae deletion strains, locus YJL157C, strain FAR1, stronger effect = lower value 0.0837 | S. cerevisiae deletion strains, locus YJR016C, strain ILV3, stronger effect = lower value 0.0869 | S. cerevisiae deletion strains, locus YJR066W, strain TOR1 (second series), stronger effect = lower value 0.0917 | S. cerevisiae deletion strains, locus YJR066W, strain TOR1, stronger effect = lower value 0.122 | S. cerevisiae deletion strains, locus YKL048C, strain ELM1, stronger effect = lower value 0.111 | S. cerevisiae deletion strains, locus YKL067W, strain YNK1, stronger effect = lower value 0.105 | S. cerevisiae deletion strains, locus YKL101W, strain HSL1, stronger effect = lower value 0.1 | S. cerevisiae deletion strains, locus YKL193C, strain SDS22, stronger effect = lower value 0.0958 | S. cerevisiae deletion strains, locus YKL203C, strain TOR2, stronger effect = lower value 0.111 | S. cerevisiae deletion strains, locus YLR113W, strain HOG1, stronger effect = lower value 0.127 | S. cerevisiae deletion strains, locus YLR133W, strain CKI1, stronger effect = lower value 0.0966 | S. cerevisiae deletion strains, locus YLR403W, strain SFP1, stronger effect = lower value -0.00531 | S. cerevisiae deletion strains, locus YML070W, strain DAK1, stronger effect = lower value 0.103 | S. cerevisiae deletion strains, locus YMR001C, strain CDC5, stronger effect = lower value 0.0974 | S. cerevisiae deletion strains, locus YMR205C, strain PFK2 (second series), stronger effect = lower value 0.101 | S. cerevisiae deletion strains, locus YMR277W, strain FCP1, stronger effect = lower value 0.0974 | S. cerevisiae deletion strains, locus YNL006W, strain LST8, stronger effect = lower value 0.0863 | S. cerevisiae deletion strains, locus YNL020C, strain ARK1, stronger effect = lower value 0.109 | S. cerevisiae deletion strains, locus YNL161W, strain CBK1, stronger effect = lower value 0.0953 | S. cerevisiae deletion strains, locus YNL183C, strain NPR1, stronger effect = lower value 0.093 | S. cerevisiae deletion strains, locus YNL207W, strain RIO2, stronger effect = lower value 0.0918 | S. cerevisiae deletion strains, locus YNL222W, strain SSU72, stronger effect = lower value 0.1 | S. cerevisiae deletion strains, locus YNL307C, strain MCK1 (second series), stronger effect = lower value 0.108 | S. cerevisiae deletion strains, locus YOL078W, strain AVO1, stronger effect = lower value 0.0995 | S. cerevisiae deletion strains, locus YOL136C, strain PFK27, stronger effect = lower value 0.0976 | S. cerevisiae deletion strains, locus YOR061W, strain CKA2, stronger effect = lower value 0.0984 | S. cerevisiae deletion strains, locus YOR119C, strain RIO1, stronger effect = lower value 0.105 | S. cerevisiae deletion strains, locus YOR231W, strain MKK1, stronger effect = lower value 0.0992 | S. cerevisiae deletion strains, locus YOR329C, strain SCD5, stronger effect = lower value 0.0854 | S. cerevisiae deletion strains, locus YPL031C, strain PHO85, stronger effect = lower value 0.103 | S. cerevisiae deletion strains, locus YPL153C, strain RAD53, stronger effect = lower value 0.0944 | S. cerevisiae deletion strains, locus YPL204W, strain HRR25, stronger effect = lower value 0.107 | S. cerevisiae deletion strains, locus YPL209C, strain IPL1, stronger effect = lower value 0.0842 | S. cerevisiae deletion strains, locus YPL256C, strain CLN2, stronger effect = lower value 0.133 | S. cerevisiae deletion strains, locus YPR025C, strain CCL1, stronger effect = lower value 0.0989 | S. cerevisiae deletion strains, locus YPR106W, strain ISR1, stronger effect = lower value 0.0861 | S. cerevisiae deletion strains, locus YPR111W, strain DBF20, stronger effect = lower value 0.0999 | S. cerevisiae deletion strains, strain NNK1, stronger effect = lower value 0.0942 | S. cerevisiae deletion strains, strain TSCII, stronger effect = lower value 0.102

S=c1[nH]nc(SCCSc2n[nH]c(=S)s2)s1
active: [30] 0.93
inactive: [1] 0.969 | [2] 1.04 | [3] 0.947 | [4] 0.993 | [5] 1.03 | [6] 1.02 | [7] 0.952 | [8] 0.987 | [9] 1.1 | [10] 1.02 | [11] 1.02 | [12] 1.06 | [14] 1 | [15] 0.989 | [16] 0.945 | [17] 1.16 | [18] 0.988 | [19] 0.969 | [20] 0.994 | S. cerevisiae deletion strains, locus YMR307W, strain GAS1, stronger effect = lower value 1 | [21] 1 | [22] 0.963 | [23] 0.987 | [24] 0.989 | [26] 0.965 | [27] 0.984 | [28] 1.02 | [29] 0.988
